From PubChem BioAssay AID488969 (Vanderbilt High Throughput Screening Facility, 2010)
Over roughly 110,000 compounds, “z-score” has its median near -0.1; the highest 2% begin near 2. The sample as a whole holds a higher share of the highest values than the screen did. Calls of active or inactive are those of the source.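 The calls were made as follows: active = z-score in the third read window above 3 or below -3; inactive = the rest.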

These molecules were tested against Metabotropic glutamate receptor 8 (Rattus norvegicus) (UniProt P70579) (assay: rat mGluR8 modulators via GIRK flux, primary screen, cell-based, thallium flux, HTS (AID 488969)). Conditions: HEK293 rat mGluR8, GIRK (G protein-gated inwardly rectifying potassium channel) thallium flux, FluoZin2; at 10 µM; stronger effect = higher value; submaximal glutamate (EC20) added with thallium.
Chain of Metabotropic glutamate receptor 8 (Rattus norvegicus) (P70579 whole entry, looked up): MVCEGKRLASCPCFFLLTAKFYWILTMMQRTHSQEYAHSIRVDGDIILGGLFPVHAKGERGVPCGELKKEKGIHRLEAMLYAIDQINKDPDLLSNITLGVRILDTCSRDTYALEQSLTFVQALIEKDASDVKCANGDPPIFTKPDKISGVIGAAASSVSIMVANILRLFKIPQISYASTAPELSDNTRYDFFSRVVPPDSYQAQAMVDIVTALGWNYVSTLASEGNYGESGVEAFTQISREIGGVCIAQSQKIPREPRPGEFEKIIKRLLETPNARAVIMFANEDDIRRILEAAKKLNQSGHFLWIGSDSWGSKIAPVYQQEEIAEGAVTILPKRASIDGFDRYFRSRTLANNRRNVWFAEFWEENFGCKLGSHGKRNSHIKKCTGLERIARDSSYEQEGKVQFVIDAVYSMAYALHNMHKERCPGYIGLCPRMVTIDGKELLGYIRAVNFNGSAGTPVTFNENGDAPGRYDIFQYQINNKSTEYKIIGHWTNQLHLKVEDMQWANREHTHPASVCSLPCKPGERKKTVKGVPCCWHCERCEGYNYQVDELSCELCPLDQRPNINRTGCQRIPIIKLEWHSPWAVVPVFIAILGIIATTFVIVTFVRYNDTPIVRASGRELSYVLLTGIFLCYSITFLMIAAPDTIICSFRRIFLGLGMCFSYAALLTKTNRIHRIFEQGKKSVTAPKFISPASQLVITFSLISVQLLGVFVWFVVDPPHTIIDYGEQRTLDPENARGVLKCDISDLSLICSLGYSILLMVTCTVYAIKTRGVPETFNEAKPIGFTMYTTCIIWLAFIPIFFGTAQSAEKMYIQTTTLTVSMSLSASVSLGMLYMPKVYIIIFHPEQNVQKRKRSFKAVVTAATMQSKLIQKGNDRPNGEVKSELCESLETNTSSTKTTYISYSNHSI
`CCNC(=S)NN=C1CCC(C(C)(C)C)CC1` (centres undefined) showed a z-score of 0.883. Work on `O=C(NC(=S)Nc1ccc(CN2CCOCC2)cc1)c1cccc([N+](=O)[O-])c1` yielded a z-score of 2.19. Work on `Cc1cccc(Nc2nc(NCc3ccco3)c3ccccc3n2)c1` yielded a z-score of 0.729. `CCN1CCN(c2cc(C)c3cc(NC(=O)c4ccncc4)ccc3n2)CC1` was tested, and the z-score was 1.22. Molecule `CC(=O)Nc1ccc([N+](=O)[O-])cn1` has a z-score of -0.229. `CC1CC(C)CN(C(=O)c2cc(-c3ccccn3)nc3ccccc23)C1` (centres undefined) was tested, and the z-score was -1.27. `Cc1ccccc1C(=O)Nc1nncs1` gave a z-score of -0.0319. `CC(=C/C(=O)O)/C=C/c1ccc([N+](=O)[O-])cc1` was tested, and the z-score was -0.0461. In the case of `CCOc1ccc(-n2nnnc2SCC(=O)N2CCOCC2)cc1`, the z-score is reported as -0.126. For `CC(C)C(=O)Nc1cccc(NC(=S)NC(=O)c2ccc([N+](=O)[O-])cc2)c1`, the z-score was -0.0455. In the case of `O=c1c2ccccc2nc(-c2ccc(Cl)cc2)n1C1CCS(=O)(=O)C1` (centres undefined), the z-score is reported as -0.341. `COc1ccc(N(CC(=O)NCCC2=CCCCC2)S(C)(=O)=O)cc1OC` showed a z-score of 0.274. With `CCOC(=O)C1=C(C)NC(C)=C(C(=O)OCC)C1c1ccc(O)cc1` the z-score was -0.238. With `O=C(NCc1ccc2c(c1)OCO2)C1CCCN1C(=O)Nc1cccc(F)c1` (centres undefined) the z-score was 0.725. Work on `Cc1ccc(S(=O)(=O)NCCC(=O)NC2CCCC2)cc1` yielded a z-score of 0.757. For `O=C(c1cccc(Br)c1)c1cn(-c2ccccc2)nc1C(=O)c1ccccc1`, the z-score was -0.106. `Cc1cccc(NC(=O)c2sc(Cl)nc2C)c1C` showed a z-score of 0.181. Work on `CCc1ccc(S(=O)(=O)Nc2c(C)nn(C)c2C)cc1` yielded a z-score of -0.343. In the case of `O=c1c2ccccc2c(C=NCc2ccccn2)c(O)n1-c1ccccc1`, the z-score is reported as 9.73 (active). In the case of `CCn1c(=O)c2ccccc2n2c(SCC(=O)N3CCc4ccccc4C3)nnc12`, the z-score is reported as 1.51. With `CC1CN(C(=O)C2CC2)C(C)CN1C(=O)C1CC1` (centres undefined) the z-score was 0.00492. For `Cc1ccc(C(=O)N/N=C/c2ccc([N+](=O)[O-])s2)cc1`, the z-score was -0.176. With `COc1ccc(/C(N)=N/OC(=O)Oc2ccccc2)cc1OC` the z-score was -0.183. `COC(=O)CSc1nnc(-c2cccnc2)n1-c1cccc(OC)c1` showed a z-score of 0.978. `CCCCOC(=O)c1ccc(NC(=O)c2cnccn2)cc1` gave a z-score of 0.00424. For `O=C1c2cccc3cccc(c23)C(=O)N1CCN1CCN(C(=S)Nc2ccc(F)cc2)CC1`, the z-score was -0.203. Molecule `Cc1ccc(-n2c(-c3ccccc3)n[nH]c2=S)cc1` has a z-score of 0.357. Molecule `Cc1c(N2C(=O)CS/C2=N\N=C\c2ccc(Br)cc2)c(=O)n(-c2ccccc2)n1C` has a z-score of -0.286. In the case of `CCCNc1cc(C)c(C#N)c2nc3ccccc3n12`, the z-score is reported as -1.34. `COc1ccc(Sc2cc(C(F)(F)F)nc(-c3ccccn3)n2)cc1` showed a z-score of -0.417. For `COc1cc(C)c(Br)cc1S(=O)(=O)N1CCCC1`, the z-score was 0.188. `O=C(NCc1nc2ccccc2[nH]1)c1ccc(Cl)c(S(=O)(=O)N2CCCC2)c1` was tested, and the z-score was -0.297. For `CCCN1C(=O)/C(=C/c2ccc(N3CCCC3)c(C)c2)NC1=S`, the z-score was 11 (active). `C=CCc1c(C)nc(C)nc1N/N=C/c1ccccc1` was tested, and the z-score was -0.683. Molecule `O=C(O/N=C\c1ccc(N2CCCCC2)c([N+](=O)[O-])c1)c1cccc(C(F)(F)F)c1` has a z-score of 0.31. `Cc1c([N+](=O)[O-])c([N+](=O)[O-])nn1CC(=O)N1CCCCC1` gave a z-score of -0.199. `CC(C)COC(=O)c1cccc2c1-c1ccccc1/C2=N\O` gave a z-score of -0.108. With `CCCCOC(=O)CNc1n[nH]c(=S)[nH]c1=O` the z-score was 0.182. `CN(C)CCNc1oc(COc2ccc(-c3ccccc3)cc2)nc1C#N` was tested, and the z-score was 2.06. In the case of `CC1CC(C)CN(C(=S)Nc2ccc(SC(F)F)cc2)C1` (centres undefined), the z-score is reported as 6.63 (active). `O=C(Nc1nnc(-c2cccs2)o1)c1cccc(C(F)(F)F)c1` was tested, and the z-score was 14.1 (active). In the case of `O=c1c2c(nc3c(-c4cccc(Br)c4)c[nH]n13)CCCC2`, the z-score is reported as 6.35 (active). Work on `Fc1ccccc1N1CCN(C(c2cccs2)c2nnnn2CCc2ccccc2)CC1` (centres undefined) yielded a z-score of 0.131. In the case of `CC(Oc1ccc(Cl)cc1Cl)C(=O)N/N=C1\CCCc2ccccc21` (centres undefined), the z-score is reported as 0.0705. Molecule `CCCCn1nc(-c2ccccc2)c2nc3ccccc3nc21` has a z-score of -0.013. Molecule `CC(=O)c1ccc(Sc2ccc(C(C)=O)cc2)cc1` has a z-score of -0.316. `O=C(CCNc1ccccc1)c1cccc([N+](=O)[O-])c1` gave a z-score of -0.134. Work on `CCN1CCN(C(c2ccccc2)c2nnnn2CCc2ccc(OC)c(OC)c2)CC1` (centres undefined) yielded a z-score of 0.256. `CCCN(C(=O)CSc1cc(-c2ccccc2)c2ccc(OC)cc2n1)C1CCS(=O)(=O)C1` (centres undefined) showed a z-score of -0.403. With `COc1ccc(NC(=O)Cc2coc3cc(C)c(C(C)C)cc23)cc1S(=O)(=O)N1CCOCC1` the z-score was -0.503. In the case of `CCOC(=O)CN(C(=O)CSc1nnc(CNc2ccc(F)cc2)n1CC)c1ccc(F)cc1`, the z-score is reported as -0.599. In the case of `Clc1cccc(CSc2nnc(-c3ccccn3)n2Cc2ccco2)c1`, the z-score is reported as 3.12 (active). Molecule `c1ccc(Cn2c(Sc3nnnn3-c3ccccc3)nnc2-c2ccccc2)cc1` has a z-score of 0.223. With `Cc1nc2ccccn2c1C(=O)N/N=C/c1ccc2c(c1)OCO2` the z-score was 0.65. In the case of `Cc1cc(Cl)ccc1NC(=S)NCC(C)C`, the z-score is reported as -0.0377. `Cc1sc2nc(C)n(/N=C/c3ccc(O)cc3)c(=O)c2c1C` gave a z-score of -0.305. Work on `COc1ccccc1NC(=O)N(Cc1ccco1)Cc1cc2ccc(C)c(C)c2[nH]c1=O` yielded a z-score of -1.77. Work on `O=C(CSc1ncnc2sc3c(c12)CCCCC3)NCc1ccco1` yielded a z-score of 1.08. In the case of `Cn1c(C(=O)NCCCN2CCCCCC2)cc2c(=O)n(C)c3ccccc3c21`, the z-score is reported as 2.52. `O=C(CSCC(=O)N1CCOCC1)Nc1nc(-c2ccc3c(c2)OCO3)cs1` gave a z-score of 2. Work on `O=C(NCCCc1ccccc1)Nc1cccc(Cl)c1` yielded a z-score of 2.01. `COc1cc(/C=C/C(=O)OCC(=O)Nc2ccc(C)c(S(=O)(=O)N3CCCCC3)c2)ccc1O` was tested, and the z-score was -0.427. `O=C(Nc1cccc(F)c1)NC1CCCCC1` gave a z-score of 0.258. With `CC1(C)CC(=O)C/C(=N\NC(=O)Cc2ccccc2)C1` the z-score was -0.224. For `CCN(C(=O)CSc1nc2ccccc2n1CCc1ccccc1)C1CCS(=O)(=O)C1` (centres undefined), the z-score was 3.88 (active). `O=C(c1ccc(Cl)c([N+](=O)[O-])c1)N1CCN(c2ccccn2)CC1` was tested, and the z-score was -0.0404. Molecule `Oc1[nH]c2ccccc2c1N=Nc1ccc(F)cc1` has a z-score of -0.405. In the case of `O=c1c(-c2ccc(Cl)cc2)[n+]([O-])c2ccccc2n1O`, the z-score is reported as 14 (active). With `COC(=O)c1ccc(Cl)c(NC(=O)CN(c2ccc(OC)c(OC)c2)S(C)(=O)=O)c1` the z-score was 2.1. Work on `O=C1CS/C(=N\c2ccccn2)N1C1CCCCC1` yielded a z-score of -0.393. In the case of `COC(=O)c1c(C)[nH]c(C(=O)CSc2ncnc3sc(-c4ccccc4)cc23)c1C`, the z-score is reported as 1.11. `CCc1nc(SCC(=O)N2c3ccccc3CC2C)c2c(C)c(C)sc2n1` (centres undefined) showed a z-score of 0.0133. `Cc1ccccc1NS(=O)(=O)c1cc(S(C)(=O)=O)ccc1Cl` showed a z-score of -0.0663. With `c1ccc(-c2nc(CSc3n[nH]c(-c4cccs4)n3)cs2)cc1` the z-score was 0.259.
